DENV2 CPE rescue = protects cells from dengue virus 2 cytopathic effect. DENV2-infected cells, cytopathic effect rescue, plate reader. CPE inhibition, % at 9.99 µM. 350,000 tested, 1.7% active; in the data active = CPE inhibition above about 20%, passing the limit was not always enough; inconclusive = no clear call, values can overlap the other calls; tested in BHK-21 cells;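 note: 0% = median of neutral control wells and 100% = median of positive control wells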
RAD52 anneal inh = inhibitors of human RAD52 DNA annealing. recombinant RAD52 DNA annealing, FRET fluorescence. inhibition, % at 18.7 µM. 360,000 tested, 0.46% active. AID 651710;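 active = every replicate showing at least 50% inhibition; inconclusive = mean inhibition at least 50% but not in every replicate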
ERAP1 inh = ERAP1 (human) enzyme inhibition; Q9NZ08; recombinant ERAP1, Leu-AMC fluorescence, 60 min; inhibition, % at 10.7 µM; 340,000 tested, 0.15% active; AID 652197;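 active = mean replicate inhibition of at least 30%, or all replicates individually reaching that 30% level; inactive = mean below 30% and not every replicate reaching it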;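 note: 0% = neutral control wells and 100% = L-leucinethiol positive control wells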
AF4-AF9 inh = inhibitors of human MLL-AF4/AF9 interaction; 350,000 tested, 0.47% active; inhibition, % at 10 µM; AlphaScreen, biotin-AF4 peptide binding to FLAG-AF9; P42568;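 active = every replicate reaching a set inhibition limit, whatever the replicate mean, cut at about 25% in these data; inconclusive = mean inhibition reaches that limit but some replicates miss it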;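 note: 0% = plate neutral control median and 100% = total signal loss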
Target sequence (P42568 whole entry, looked up): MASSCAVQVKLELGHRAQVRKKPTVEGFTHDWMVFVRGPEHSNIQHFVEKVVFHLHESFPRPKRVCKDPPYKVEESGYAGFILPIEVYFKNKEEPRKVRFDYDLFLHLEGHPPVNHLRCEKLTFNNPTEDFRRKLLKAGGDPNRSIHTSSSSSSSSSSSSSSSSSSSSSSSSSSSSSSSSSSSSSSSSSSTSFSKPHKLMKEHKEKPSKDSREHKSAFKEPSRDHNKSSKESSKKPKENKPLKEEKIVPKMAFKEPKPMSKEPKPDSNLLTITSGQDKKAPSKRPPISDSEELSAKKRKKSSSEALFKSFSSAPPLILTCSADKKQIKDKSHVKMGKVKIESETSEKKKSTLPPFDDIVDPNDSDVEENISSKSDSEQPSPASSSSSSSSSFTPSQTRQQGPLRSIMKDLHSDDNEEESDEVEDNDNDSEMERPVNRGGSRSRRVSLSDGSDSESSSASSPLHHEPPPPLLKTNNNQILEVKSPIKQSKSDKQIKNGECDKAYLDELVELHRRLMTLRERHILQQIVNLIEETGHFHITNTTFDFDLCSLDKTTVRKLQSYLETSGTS
FGF22 binding = shifts melting point of recombinant human FGF22. activity (Tm shift, normalised), % at 9.99 µM. recombinant FGF22 thermal shift, SYPRO orange fluorescence; percent of sucrose octasulfate shift, DMSO zero. 340,000 tested, 1.5% active. Q9HCT0. AID 651658;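 active = mean Tm shift, scaled 0 neutral to 100 positive control, at about 1.3% or above, every replicate too, limit read from the data; inconclusive = no clear call, values can overlap the other calls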
Starred values were filed as active, the others as inactive; ? = inconclusive; / = no result given; ! = a repeat was not active. In the library only some 4% were active in any assay of this set; here they are far more common.

SMILES	DENV2 CPE rescue	RAD52 anneal inh	ERAP1 inh	AF4-AF9 inh	FGF22 binding
Nc1ccc2c(c1)C(=O)c1cc([N+](=O)[O-])ccc1-2	-3	-29	2	2	0
Cc1ccc(NC(=O)c2ccc3c(c2)CCN3S(C)(=O)=O)cc1	30*	4	-11	-1	0
C[C@H](CO)N1C[C@H](C)[C@@H](CN(C)S(C)(=O)=O)Oc2ccc(NS(=O)(=O)c3ccccc3)cc2CC1=O	70*	1	-1	4	0
O=C(C1CC1)N1CC[C@@H]2[C@H](CO)Nc3ccc(-c4cccc(F)c4)cc3[C@@H]21	11	-20	0	-8	0
Cc1noc(C)c1S(=O)(=O)Nc1ccc2c(c1)C(=O)N([C@@H](C)CO)C[C@@H](C)[C@H](CN(C)S(=O)(=O)c1ccccc1)OCCCC[C@@H](C)O2	94*	-49	1	0	-1
Cc1ccccc1-n1c(=S)[nH]c2nc3c(cc2c1=O)CCCC3	-5	-7	0	-1	43*
COc1cccc(-c2ccc([C@@H]3[C@@H](CO)N4CCCCN(C(=O)c5ccc(F)cc5)C[C@@H]34)cc2)c1	5	-13	0	-8	-1
CO[C@@H]1CN(C)C(=O)c2ccc(NC(C)=O)cc2OC[C@@H](C)N(S(C)(=O)=O)C[C@H]1C	94*	1	0	-3	0
C[C@@H]1CN([C@@H](C)CO)C(=O)c2cc(NC(=O)Cn3cnnn3)ccc2O[C@@H]1CN(C)C(=O)Nc1ccc(C(F)(F)F)cc1	17	-21	-1	0	-1
O=C(N[C@@H]1CC[C@H](CCNS(=O)(=O)c2ccc(Cl)cc2)O[C@@H]1CO)c1cnccn1	15	12	1	-1	0
C/C=C/c1ccc(C2[C@@H]3CN(C(=O)Nc4ccc(C(F)(F)F)cc4)C[C@H]2N3)cc1 (some centres undefined)	41*!	/	/	/	0
COc1ccccc1CNC(=O)C[C@@H]1CC[C@H]2[C@H](COc3ccc(NC(=O)Nc4ccc(F)c(F)c4)cc3C(=O)N2C)O1	-5	0	-1	-2	0
C[C@@H]1CN([C@H](C)CO)C(=O)c2cc(C#CCN(C)C)cnc2O[C@H]1CN(C)C(=O)c1cccc(F)c1	7	-15	1	-4	0
CCC(=O)N1CCCCN2[C@H](CO)[C@@H](c3ccc(-c4ccc(F)cc4)cc3)[C@H]2C1	31*	-10	0	3	0
O=C(Cc1ccccc1)N1CC[C@@H]2[C@H](CO)Nc3ccc(C4=CCCCC4)cc3[C@@H]21	-28	37	0	2	0
CCC(=O)Nc1ccc(NC(=O)c2oc3ccccc3c2C)cc1	40*	-2	5	1	0
O=C(c1cnccn1)N1CC(=O)N2[C@H](C1)[C@@H](c1ccc(/C=C/c3ccccc3)cc1)[C@@H]2CO	-1	0	1	3	0
O=C(C1CCC1)N1C[C@H]2[C@@H](c3ccccc31)[C@H](CO)N2C(=O)Cc1ccccn1	33*	-36	-3	1	0
CCCCNCCCOc1cccc(Cl)c1Cl	/	-6	-2	-1	0
CC(C)CC(COCc1ccc(Cl)cc1)N1CCN(C(=O)c2ccc(Cl)cc2Cl)CCC1=O (centres undefined)	100*	-2	/	-1	0
CCC(CC)C(=O)c1c[nH]c(C(=O)NCc2ccncc2)c1	2	-6	8	-2	0
CCCC(=O)Nc1ccc2c(c1)OC[C@@H](C)N(C(=O)c1ccccn1)C[C@@H](C)[C@@H](OC)CN(C)C2=O	21*	9	-4	-31	0
S=C(NCc1ccccn1)Nc1ccccc1	7	-6	-2	-5	44*
CC(C)c1cn(CC[C@@H]2CC[C@H](NS(=O)(=O)c3ccccc3)[C@@H](CO)O2)nn1	-2	4	2	-4	0
COc1ccc(NC(=O)c2oc3ccccc3c2CSC)cn1	-1	-17	-5	-2	0
CCCNC(=O)N1CC2(CN(CC3CCCCC3)C2)c2c(n(C)c3cc(OC)ccc23)[C@H]1CO	-11	10	-6	?	0
C[C@H]1CCCCO[C@H](CN(C)S(C)(=O)=O)[C@@H](C)CN([C@@H](C)CO)C(=O)c2cc(NC(=O)c3ccccc3)ccc2O1	0	-5	3	-6	/

Screening results (PubChem BioAssay)
